Data taken from PubChem BioAssay (NCI).
About 83,000 compounds went through this panel and 20% of them were active in at least one assay; those are over-represented in the sample as a whole.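 In brief: 96-well plates, 48 h treatment, single concentration, percent growth endpoint.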 The source made the active and inactive calls. The calls were made as follows: active = growth percent below 10; inactive = the rest.

How the values were obtained:
Assay in all cases: NCI-60 one-dose screen, 48 h (100 = growth as untreated, 0 = no growth, -100 = all killed)
Details in all cases: 10 µM unless noted
HCT-15 colon = system: HCT-15 colon
HT29 colon = system: HT29 colon
SNB-75 CNS = system: SNB-75 CNS
SNB-19 CNS = system: SNB-19 CNS
U251 CNS = system: U251 CNS
PC-3 prostate = system: PC-3 prostate
SK-MEL-5 melanoma = system: SK-MEL-5 melanoma
UACC-62 melanoma = system: UACC-62 melanoma
SK-MEL-28 melanoma = system: SK-MEL-28 melanoma
SK-MEL-2 melanoma = system: SK-MEL-2 melanoma
EKVX NSCLC = system: EKVX NSCLC
SN12C renal = system: SN12C renal
UO-31 renal = system: UO-31 renal
TK-10 renal = system: TK-10 renal
ACHN renal = system: ACHN renal
CAKI-1 renal = system: CAKI-1 renal
A498 renal = system: A498 renal
CCRF-CEM leukemia = system: CCRF-CEM leukemia
MOLT-4 leukemia = system: MOLT-4 leukemia

Measured: growth

COc1cc2oc(-c3cccc(C(=O)Nc4cccc([N+](=O)[O-])c4)c3)cc(=O)c2c(OC)c1OC
inactive: HCT-15 colon 58.1% | HT29 colon 59.9% | U251 CNS 23.8% | PC-3 prostate 33.3% | SK-MEL-5 melanoma 43.4% | UACC-62 melanoma 18.4% | SK-MEL-28 melanoma 25.3% | EKVX NSCLC 41.6% | SN12C renal 25.8% | TK-10 renal 37.2% | ACHN renal 16.2% | CCRF-CEM leukemia 84.1% | MOLT-4 leukemia 64.6%
active: SNB-75 CNS -6.58% | SNB-19 CNS -4.16% | SK-MEL-2 melanoma -0.125% | UO-31 renal 0.82% | CAKI-1 renal 8.83% | A498 renal 3.68%

CCOC(=O)C1=C(N)N(c2ccccc2)C2=C(C(=O)CC(C)(C)C2)C1c1cccc(Cl)c1Cl (centres undefined)
inactive: HCT-15 colon 65.8% | HT29 colon 72.7% | SNB-75 CNS 56.8% | SNB-19 CNS 41.7% | U251 CNS 55.2% | PC-3 prostate 35.3% | SK-MEL-5 melanoma 77.6% | UACC-62 melanoma 55.6% | SK-MEL-28 melanoma 91% | SK-MEL-2 melanoma 86.5% | EKVX NSCLC 57.5% | SN12C renal 63% | UO-31 renal 75.5% | TK-10 renal 95.2% | ACHN renal 57.9% | CAKI-1 renal 47.4% | A498 renal 128% | CCRF-CEM leukemia 54.8% | MOLT-4 leukemia 39.5%

COc1ccc(-c2c(Nn3cnnn3)no[n+]2[O-])cc1
inactive: HCT-15 colon 31.3% | HT29 colon 39.4% | SNB-75 CNS 29.6% | SNB-19 CNS 71% | U251 CNS 55.4% | PC-3 prostate 59.4% | SK-MEL-5 melanoma 75.7% | UACC-62 melanoma 47.5% | SK-MEL-28 melanoma 85.5% | SK-MEL-2 melanoma 82.5% | EKVX NSCLC 53.7% | SN12C renal 33.3% | UO-31 renal 20.8% | TK-10 renal 62.5% | ACHN renal 34.1% | CAKI-1 renal 25.7% | A498 renal 63.9% | CCRF-CEM leukemia 40.6% | MOLT-4 leukemia 27.9%

CCCCOc1ccc(NC(=O)c2sc3nc(C)ccc3c2N)cc1
active: SNB-75 CNS -17.3% | SNB-19 CNS 0.979% | U251 CNS 0.73% | SK-MEL-5 melanoma 3.73% | EKVX NSCLC 6.14% | UO-31 renal 1.84% | TK-10 renal -20.1% | ACHN renal -19.3%
inactive: HCT-15 colon 36.7% | HT29 colon 40.2% | PC-3 prostate 36.8% | UACC-62 melanoma 40% | SK-MEL-28 melanoma 50.7% | SK-MEL-2 melanoma 49.2% | SN12C renal 21.1% | CAKI-1 renal 26.5% | A498 renal 37.1% | CCRF-CEM leukemia 42% | MOLT-4 leukemia 48%

COc1cc2oc(-c3cccc(C(=O)Nc4ccc(Cl)cc4)c3)cc(=O)c2c(OCCNC(=O)[C@@H](N)CCC(=O)O)c1OC
inactive: HCT-15 colon 78% | HT29 colon 50.6% | SNB-75 CNS 86.4% | SNB-19 CNS 93.6% | U251 CNS 87.4% | PC-3 prostate 79% | SK-MEL-5 melanoma 83.6% | UACC-62 melanoma 100% | SK-MEL-28 melanoma 78.8% | SK-MEL-2 melanoma 104% | EKVX NSCLC 70.8% | SN12C renal 61.6% | UO-31 renal 80.1% | TK-10 renal 114% | ACHN renal 92.5% | CAKI-1 renal 68.9% | A498 renal 157% | CCRF-CEM leukemia 75.6% | MOLT-4 leukemia 36.6%

C=C1CC[C@@H]2[C@]3(C)COC(c4cn(-c5ccccc5)nc4-c4ccccc4)O[C@@H]3CC[C@@]2(C)[C@@H]1C/C=C1/C(=O)OC[C@H]1O (some centres undefined)
inactive: CCRF-CEM leukemia 31.5%
active: HCT-15 colon -87% | HT29 colon -70.4% | SNB-75 CNS -18.8% | SNB-19 CNS -60.8% | U251 CNS -88.5% | PC-3 prostate -26.8% | SK-MEL-5 melanoma -100% | UACC-62 melanoma -93.8% | SK-MEL-28 melanoma -84.2% | SK-MEL-2 melanoma -81.1% | EKVX NSCLC -63.5% | SN12C renal -67.1% | UO-31 renal -78.1% | TK-10 renal -57.3% | ACHN renal -95.5% | CAKI-1 renal -39.7% | A498 renal -13.9% | MOLT-4 leukemia -45.7%
